This excerpt belongs to a sample that is enriched for hits.
IDE exosite FP: exo-site inhibitors of human IDE, primary screen, biochemical, fluorescence anisotropy, probe displacement; AID 1259349, 2017; Insulin-degrading enzyme (Homo sapiens), P14735; purified IDE, FL-6b probe fluorescence polarization; active compounds read low; z-score at 20 µM; 6.3% of 17,000 active;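 active means z-score of -3 or lower, meaning strong loss of probe binding signal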;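 further: His-tagged human IDE residues 42-1019 made in E. coli with 30 nM FL-6b probe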
Target sequence (P14735 42-1019 limits assumed): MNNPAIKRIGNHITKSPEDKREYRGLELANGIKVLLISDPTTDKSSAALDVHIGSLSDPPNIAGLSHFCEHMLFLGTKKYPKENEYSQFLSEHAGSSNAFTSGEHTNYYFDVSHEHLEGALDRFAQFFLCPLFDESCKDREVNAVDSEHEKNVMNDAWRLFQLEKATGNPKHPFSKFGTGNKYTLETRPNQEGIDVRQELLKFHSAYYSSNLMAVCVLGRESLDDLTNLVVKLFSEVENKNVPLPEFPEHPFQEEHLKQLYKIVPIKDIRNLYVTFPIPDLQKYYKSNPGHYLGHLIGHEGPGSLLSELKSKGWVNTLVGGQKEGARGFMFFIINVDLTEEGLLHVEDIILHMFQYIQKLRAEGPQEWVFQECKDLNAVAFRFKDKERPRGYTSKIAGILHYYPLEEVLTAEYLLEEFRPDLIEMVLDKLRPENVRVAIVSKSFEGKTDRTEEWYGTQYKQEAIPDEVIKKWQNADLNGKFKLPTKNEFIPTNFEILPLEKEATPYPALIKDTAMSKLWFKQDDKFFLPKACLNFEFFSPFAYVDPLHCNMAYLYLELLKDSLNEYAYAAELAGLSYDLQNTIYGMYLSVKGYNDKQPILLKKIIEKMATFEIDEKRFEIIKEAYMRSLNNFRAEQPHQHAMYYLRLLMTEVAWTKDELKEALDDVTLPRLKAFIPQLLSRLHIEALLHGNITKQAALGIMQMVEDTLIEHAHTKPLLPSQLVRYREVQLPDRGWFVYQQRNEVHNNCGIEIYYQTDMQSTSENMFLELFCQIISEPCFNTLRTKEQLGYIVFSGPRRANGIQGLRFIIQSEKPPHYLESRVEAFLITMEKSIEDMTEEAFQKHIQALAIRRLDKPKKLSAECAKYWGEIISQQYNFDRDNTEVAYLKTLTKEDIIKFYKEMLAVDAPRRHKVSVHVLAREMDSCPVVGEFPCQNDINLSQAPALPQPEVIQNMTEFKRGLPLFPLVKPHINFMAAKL
* = called active by the depositor; ! = not confirmed by another sample.

SMILES	IDE exosite FP
N#C[C@H]1N[C@@H](CO)[C@H]1c1ccc(C#CC2CCCC2)cc1	0.77
C[C@@H]1CN([C@@H](C)CO)C(=O)c2cc(/C=C/c3ccccc3)cnc2O[C@H]1CN(C)S(=O)(=O)c1ccccc1F	-3.4*
N#C[C@H]1[C@H](c2ccc(-c3ccccc3F)cc2)[C@H](CO)N1C(=O)c1ccccn1	-3.1*
COc1ccccc1C#Cc1ccc2c(c1)[C@H]1[C@H](CCN1S(=O)(=O)c1cn(C)cn1)[C@@H](CO)N2	0.55
CNC[C@@H]1Oc2ccc(NS(=O)(=O)c3ccc(OC)cc3)cc2C(=O)N([C@H](C)CO)C[C@H]1C	1.6
Cc1ccccc1-c1ccc([C@@H]2[C@@H](CO)N3C(=O)CN(C(=O)Nc4ccc(F)cc4)C[C@H]23)cc1	-1.4
O=C(C1CC1)N1CC(=O)N2[C@H](CO)[C@H](c3ccc(C#Cc4cccc(F)c4)cc3)[C@H]2C1	-9.6*
N#C[C@H]1[C@@H](c2ccc(C#Cc3ccccc3F)cc2)[C@H](CO)N1C(=O)C1CC1	-2.2
CC(C)[C@@H]1CC=CC[C@H](C)Oc2ccccc2C(=O)N(C)[C@@H](C(C)C)C(=O)N1 (mixture of isomers)	-0.82
N#C[C@@H]1[C@@H](c2ccc(C#CC3(O)CCCC3)cc2)[C@@H](CO)N1C(=O)C1CCC1	0.56
COc1ccccc1S(=O)(=O)N1CC[C@@H]2[C@H]1c1cc(-c3ccc(C#N)cc3)ccc1N[C@@H]2CO	1.1
O=C(c1ccccc1)N1CC(=O)N2[C@H](CO)[C@H](c3ccc(C#CCC4CCCC4)cc3)[C@@H]2C1	3.6
O=C(c1cnccn1)N1CC(=O)N2[C@@H](CO)[C@@H](c3ccc(-c4ccc(F)cc4)cc3)[C@@H]2C1	3.1
O=C(O)[C@H]1[C@H](CO)[C@H]2Cn3c(ccc(-c4cccc(F)c4)c3=O)[C@H]2N1C(=O)c1ccccn1	0.59
O=C(c1cccnc1)N1CC(=O)N2[C@H](C1)[C@H](c1ccc(C#CCC3CCCC3)cc1)[C@@H]2CO	0.87
O=C(c1ccccc1)N1CC(=O)N2[C@H](CO)[C@@H](c3ccc(/C=C/c4ccccc4)cc3)[C@@H]2C1	-1.6
O=C1CNC[C@H]2[C@H](c3ccc(C#CC4CCCCC4)cc3)[C@@H](CO)N12	-1.3
COCC(=O)N1CCCCN2[C@H](C1)[C@@H](c1ccc(C#Cc3ccccc3)cc1)[C@@H]2CO	-5.9*
COc1cccc(C#Cc2ccc([C@H]3[C@@H](CO)N4C(=O)CN(C(=O)C5CC5)C[C@@H]34)cc2)c1	-4.9*
O=C(C[C@@H]1CC[C@@H](NC(=O)c2cccnc2)[C@@H](CO)O1)NCc1ccc(Cl)c(Cl)c1	0.18
CCC(=O)N1CC(=O)N2[C@H](C1)[C@H](c1ccc(-c3ccc(C(=O)N(C)C)cc3)cc1)[C@@H]2CO	-0.39
O=C(C1CCOCC1)N1CC(=O)N2[C@H](C1)[C@@H](c1ccc(C#CCc3ccccc3)cc1)[C@@H]2CO	-0.15
C[C@@H]1CN([C@H](C)CO)C(=O)c2cc(NC(=O)C3CC3)ccc2O[C@H]1CN(C)S(=O)(=O)c1ccccc1	-3.5*
Cc1ccccc1-c1ccc([C@H]2[C@@H](CO)N3C(=O)CN(C(=O)Cc4ccccn4)C[C@@H]23)cc1	-17*
O=C(NC1CCCC1)N1CCCCN2[C@@H](CO)[C@H](c3ccc(-c4cccnc4)cc3)[C@@H]2C1	-2.9
SMILES	IDE exosite FP
COc1ccc(-c2ccc3n(c2=O)C[C@@H]2[C@@H](CO)[C@H](C(=O)N4CCOCC4)N[C@H]32)cc1	-0.72
CC(=O)N1[C@H](CO)[C@H](c2ccc(-c3ccccc3)cc2)[C@@H]1CNC(=O)NC(C)C	0.92
CC(=O)N1CCCCN2[C@@H](CO)[C@@H](c3ccc(-c4cccc(C)c4)cc3)[C@@H]2C1	-2.4
CS(=O)(=O)N1CCCCN2[C@H](CO)[C@@H](c3ccc(C#Cc4ccccn4)cc3)[C@@H]2C1	-1.6
CCS(=O)(=O)N1CC2(CN(CC3CCOCC3)[C@H](CO)c3c2c2ccc(OC)cc2n3C)C1	-2.6
C/C=C/c1ccc([C@H]2[C@@H](CO)N3CCCCN(C(=O)Nc4ccccc4F)C[C@@H]23)cc1	-0.84
O=C(c1ccccn1)N1CC(=O)N2[C@H](CO)[C@@H](c3ccc(C#CCc4ccccc4)cc3)[C@@H]2C1	-0.0049
COc1ccc([C@H]2C/C=C\C[C@H](c3ccc4c(c3)OCO4)NC(=O)[C@H](c3ccccc3)CC(=O)N2)c(OC)c1	0.53
COc1ccc2c3c([nH]c2c1)[C@@H](CO)N(C(=O)C1CCOCC1)CC31CCN(Cc2nccs2)CC1	1
COc1ccc(S(=O)(=O)N2CC3(CN(C(=O)c4cccnc4)[C@@H](CO)c4c3c3ccc(OC)cc3n4C)C2)cc1	-0.17
CO[C@@H](CN(C)Cc1ccc2c(c1)OCO2)[C@@H](C)CN(C(=O)c1ccccc1)[C@H](C)CO	0.62
COc1cc(CN2CC3(CCN(C(=O)Nc4c(C)noc4C)CC3)c3c(n(C)c4cc(OC)ccc34)[C@H]2CO)cc(OC)c1	-3.4*
CC(C)C[C@H]1COCc2cn(nn2)CC[C@@H](C)C(=O)N1	-0.86
CCS(=O)(=O)Nc1ccc2c(c1)C(=O)N(C)[C@H]1CC[C@H](CC(=O)NCCCN3CCOCC3)O[C@@H]1CO2	0.45
COc1ccccc1NC(=O)N1CCCCN2[C@@H](CO)[C@@H](c3ccc(-c4cccc(C#N)c4)cc3)[C@@H]2C1	-0.51
C[C@@H]1CCCCO[C@H](CN(C)S(=O)(=O)c2ccc(F)cc2)[C@H](C)CN([C@@H](C)CO)C(=O)c2cc(N(C)C)ccc2O1	-0.76
CCCN1C[C@H](C)[C@@H](OC)CN(C)C(=O)c2cc(NC(=O)C3CCC3)ccc2OC[C@H]1C	-0.14
CN1CCCCN2[C@H](CO)[C@@H](c3ccc(C#Cc4ccccc4F)cc3)[C@H]2C1	-4.7*
COCC(=O)N1[C@H](C#N)[C@@H](c2ccc(C3=CCCCC3)cc2)[C@@H]1CO	2.3
O=C(NC[C@@H]1[C@H](c2ccccc2)[C@H](CO)N1CC1CCCC1)c1ccncc1	6.2
O=C(c1ccncc1)N1CC(=O)N2[C@H](C1)[C@H](c1ccc(-c3ccccc3F)cc1)[C@@H]2CO	-0.15
OC[C@@H]1[C@@H](c2ccc(-c3ccccc3)cc2)[C@@H]2CN(CCC(F)(F)F)CCCCN12	0.77
O=C(c1cnccn1)N1CC(=O)N2[C@H](C1)[C@@H](c1ccc(-c3cccc(F)c3)cc1)[C@@H]2CO	-4*
CO[C@H]1CN(C)C(=O)c2ccc(NS(C)(=O)=O)cc2OC[C@H](C)N(CC2CC2)C[C@H]1C	-0.09
C[C@@H]1CN([C@@H](C)CO)C(=O)c2cc(N(C)C)ccc2O[C@H]1CN(C)Cc1ccc(Oc2ccccc2)cc1	-0.56
SMILES	IDE exosite FP
Cc1ccccc1-c1ccc([C@@H]2[C@H]3CN(C(=O)Nc4cccc(F)c4)CCCCN3[C@H]2CO)cc1	-2.8
COc1cccc(CN2CC3(C2)[C@H](c2ccccc2)[C@@H](CO)N3Cc2ccccc2OC)c1	-0.39
CCC(=O)N1[C@H](CO)[C@@H](c2ccc(-c3cccc(F)c3)cc2)[C@@H]1CNC(C)=O	2.8
O=C(C1CCOCC1)N1CC(=O)N2[C@@H](CO)[C@H](c3ccc(C4=CCCC4)cc3)[C@@H]2C1	1.1
COc1cccc(C#Cc2ccc([C@H]3[C@H](CO)N4C(=O)CN(C(=O)Cc5cccnc5)C[C@@H]34)cc2)c1	-4.1*
O=C1N[C@@H](c2ccccc2)COCc2cn(nn2)CC[C@@H]1Cc1ccc(C(F)(F)F)cc1	1.2
C[C@H](CO)N1C[C@H](C)[C@@H](CN(C)Cc2ccc(-c3ccccc3)cc2)Oc2ccc(N(C)C)cc2CC1=O	0.27
Cc1ccc(S(=O)(=O)N2C[C@@H]3[C@H](c4ccccc42)[C@H](CO)N3Cc2cccnc2)cc1	2.2
